Read-out in assay [1]: Interleukin-6 (IL6), IL6 (gene 3569)
Briefly: BSK_CASM3C_IL6: BioMAP Diversity Plus: CASM3C Assay for Interleukin-6 (IL6) Biomarker Activity for (AID 2283040). As to conditions: primary human coronary artery smooth muscle cells; actives raise or lower the signal.

Read-out in assay [2]: Tissue plasminogen activator (tPA), PLAT (gene 5327)
Briefly: BSK_BE3C_tPA: BioMAP Diversity Plus: BE3C Assay for Tissue plasminogen activator (tPA) Biomarker Activity (AID 2283041).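 For outcome: tPA level quantified by ELISA one day after compound addition.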 As to conditions: primary human bronchial epithelial cells; actives raise or lower the signal. The method, boiled down:
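Using human lung primary bronchial epithelial cells, tPA was measured by ELISA 24 h after dosing; data fitted relative to DMSO.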

Read-out in assay [3]: Interleukin-8 (IL8), CXCL8 (gene 3576)
Briefly: BSK_CASM3C_IL8: BioMAP Diversity Plus: CASM3C Assay for Interleukin-8 (IL8) Biomarker Activity (AID 2283042).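 Note: IL-8 protein level quantified by ELISA.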 As to conditions: primary human coronary artery smooth muscle cells; actives raise or lower the signal.

Read-out in assay [4]: Human Leukocyte Antigen - DR isotype (HLADR), HLA-DRA (gene 3122)
The assay can be described thus: BSK_CASM3C_HLADR: BioMAP Diversity Plus: CASM3C Assay for Human Leukocyte Antigen - DR isotype (HLADR) Biomarker Activity (AID 2283043).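 Note: cell-surface HLA-DR protein level quantified by ELISA.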 As to conditions: primary human coronary artery smooth muscle cells; actives raise or lower the signal.

Read-out in assay [5]: Macrophage colony-stimulating factor (MCSF), CSF1 (gene 1435)
The assay can be described thus: BSK_CASM3C_MCSF: BioMAP Diversity Plus: CASM3C Assay for Macrophage colony-stimulating factor (MCSF) Biomarker Activity (AID 2283044).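 Note: M-CSF protein amount quantified by ELISA after 24 h exposure.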 As to conditions: primary human coronary artery smooth muscle cells; actives raise or lower the signal.

Read-out in assay [6]: Low-density lipoprotein receptor (LDLR), LDLR (gene 3949)
Briefly: BSK_CASM3C_LDLR: BioMAP Diversity Plus: CASM3C Assay for Low-density lipoprotein receptor (LDLR) Biomarker Activity (AID 2283045).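 Note: LDLR protein level on the cell surface quantified by ELISA.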 As to conditions: primary human coronary artery smooth muscle cells; actives raise or lower the signal.

Read-out in assay [7]: Monocyte Chemoattractant Protein-1 (MCP1), CCL2 (gene 6347)
Briefly: BSK_CASM3C_MCP1: BioMAP Diversity Plus: CASM3C Assay for Monocyte Chemoattractant Protein-1 (MCP1) Biomarker Activity (AID 2283046).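 Note: MCP-1 level quantified by ELISA 24 h after dosing.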 As to conditions: primary human coronary artery smooth muscle cells; actives raise or lower the signal.

Assay [8] can be described thus: BSK_CASM3C_Proliferation: Cell Proliferation Assessment in the BioMAP Diversity Plus: CASM3C Assay (AID 2283047).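 Note: sulforhodamine B total protein stain as relative cell number at 560 nm; sub-confluent cells exposed 48 h before staining; fitted both ways against DMSO so gain or loss of cell number.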 The note with it: primary human coronary artery smooth muscle cells.
Read-out in assay [9]: Monokine induced gamma interferon (MIG), CXCL9 (gene 4283)
The assay can be described thus: BSK_CASM3C_MIG: BioMAP Diversity Plus: CASM3C Assay for Monokine induced gamma interferon (MIG) Biomarker Activity (AID 2283048).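 Note: MIG protein level measured by ELISA.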 As to conditions: primary human coronary artery smooth muscle cells; actives raise or lower the signal.

Read-out in assay [10]: serum amyloid A (SAA), SAA1 (gene 6288)
Briefly: BSK_CASM3C_SAA: BioMAP Diversity Plus: CASM3C Assay for serum amyloid A (SAA) Biomarker Activity (AID 2283049).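 Note: SAA protein level quantified by ELISA.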 As to conditions: primary human coronary artery smooth muscle cells; actives raise or lower the signal.

Molecules are shown by their SMILES. Values joined by “and” are separate entries in the source; they are usually repeats but may differ in a detail not shown here. Identical values can stand only once. Some structures have more than one record in an assay (separate samples or runs), and their calls can disagree. Active and inactive are the calls of the source. Rule for the calls: active = hit-call score of the fitted dose curve at least 0.9, where 1 is the maximum; inactive = score below 0.9.

Usually AC50 stands for the midpoint of the concentration-response curve, whichever way the signal moves. As for `CCCCCCOC(=O)c1ccccc1O`, the outcome in [1], in assay [2], in assay [3], in [4], in assay [5] and in assay [6] was inactive. For the same molecule, the outcome in assay [7], in assay [9] and in assay [10] was inactive. Moreover, in assay [8], the AC50 is 33.5 µM (active) and 24.5 µM (active).
Take `O=C(CC(=O)C(F)(F)C(F)(F)F)C(F)(F)F`: the outcome in assay [1], in assay [2], in assay [3], in assay [4], in assay [5] and in assay [6] was inactive. For the same molecule, the result in assay [7], in assay [8], in assay [9] and in assay [10] was inactive.
Consider `CCCCCCC(C)OC(=O)CCCCC(=O)OC(C)CCCCCC` (stereo unspecified), for which the outcome in assay [1], in assay [2], in assay [3], in assay [4], in assay [5] and in assay [6] was inactive. Besides, the result in assay [7], in assay [8], in assay [9] and in assay [10] was inactive.
As to `C=C(C)C(=O)OCCC(F)(F)C(F)(F)C(F)(F)C(F)(F)C(F)(C(F)(F)F)C(F)(F)F`, the outcome in assay [1], in assay [2], in assay [3], in [4], in assay [5] and in [6] was inactive. The result in [7], in assay [8], in [9] and in assay [10] was inactive.
For `CCc1c(Br)c(Br)c(Br)c(Br)c1Br`, the outcome in [1], in assay [2], in assay [3], in assay [4], in assay [5] and in [6] was inactive. Also, the outcome in assay [7], in assay [8], in assay [9] and in assay [10] was inactive.
Turning to `FC(F)(F)C(F)(F)C(F)(F)CI`, the result in [1], in assay [2], in assay [3], in [4], in assay [5] and in [6] was inactive. The result in assay [7], in assay [8], in assay [9] and in assay [10] was inactive.
Take `CCCCC(CC)COP(=O)(O)OCC(CC)CCCC` (stereo unspecified): the outcome in [1], in [3], in assay [4], in assay [5], in [6] and in [7] was inactive. The result in assay [8], in [9] and in assay [10] was inactive. Also, in assay [2], the AC50 was 25.9 µM (active) and 14.4 µM (active).
Regarding `O=C(O)C(F)(F)C(F)(F)F`, the outcome in assay [1], in assay [2], in assay [3], in assay [4], in assay [5] and in [6] was inactive. Moreover, the result in assay [7], in [8], in assay [9] and in assay [10] was inactive.
For `FC(F)(F)C(F)(F)C(F)(F)C(F)(F)C(F)(F)C(F)(F)C(F)(F)I`, the result in assay [1], in [2], in [3], in assay [4], in assay [5] and in assay [6] was inactive. For the same molecule, the result in assay [7], in [8], in assay [9] and in assay [10] was inactive.
With `O=C(O)C(F)(F)C(F)(F)C(F)F`, the result in assay [1], in assay [2], in assay [3], in assay [4], in [5] and in assay [6] was inactive. The result in [7], in assay [8], in assay [9] and in [10] was inactive. The AC50 in [10] is 5.48 µM (active).
Regarding `CCCCCCCCCCCCCCCC[N+](C)(C)Cc1ccccc1`, the AC50 in [1] is 3.74 µM (active); in assay [2], 7.03 µM (active); in [3], 4.79 µM (active); in [4] it was 2.56 µM (active); in assay [5], 1.89 µM (active); in assay [6], 9.64 µM (active). Moreover, the AC50 in assay [7] was 3.5 µM (active); in assay [8] it was 1.29 µM (active); in assay [9] it was 5.11 µM (active); in assay [10], 2.59 µM (active).
Turning to `OCC(F)(F)C(F)(F)C(F)(F)C(F)(F)C(F)(F)C(F)(F)F`, the outcome in assay [1], in [2], in [3], in [4], in assay [5] and in assay [6] was inactive. The result in assay [7], in assay [9] and in assay [10] was inactive. The AC50 in assay [8] is 46.6 µM (active) and 54.9 µM (active).
Regarding `C=CC/C=C/C/C=C/C/C=C/C`, the outcome in assay [1], in assay [2], in assay [3], in assay [4], in assay [5] and in assay [6] was inactive. In addition, the result in assay [7], in [9] and in [10] was inactive. Also, in assay [8], the AC50 was 0.108 µM (active).
For the molecule `OCC(F)(F)C(F)(F)C(F)(F)C(F)(F)C(F)(F)C(F)F`, the outcome in [1], in assay [2], in assay [3], in [4], in [5] and in assay [6] was inactive. For the same molecule, the result in [7], in [8], in assay [9] and in [10] was inactive.
With `FC(F)(F)C(F)(F)C(F)(F)C(F)(F)C(F)(F)CCI`, the result in [1], in assay [2], in assay [3], in [4], in [5] and in assay [6] was inactive. For the same molecule, the result in [7], in assay [9] and in [10] was inactive. In addition, the concentration at half-maximal activity (AC50) in assay [8] was 7.99 µM (active) and 30 µM (active).
Turning to `FC(F)(F)C(F)(F)C(F)(F)C(F)(F)C(F)(F)C(F)(F)C(F)(F)Br`, the result in assay [1], in [2], in assay [3], in [4], in [5] and in [6] was inactive. Besides, the result in assay [7], in assay [8], in [9] and in assay [10] was inactive.
Regarding `CCN(CC)c1ccc2c(C)cc(=O)oc2c1`, the result in assay [1], in [2], in [3], in assay [4], in assay [5] and in [7] was inactive. Also, the result in assay [8], in assay [9] and in [10] was inactive. In [6], the AC50 is 31.3 µM (active).
Take `NC(=O)C(F)(F)C(F)(F)C(F)(F)C(F)(F)F`: the result in assay [1], in assay [2], in [3], in assay [4], in assay [5] and in [6] was inactive. The outcome in assay [7], in assay [8], in [9] and in [10] was inactive.

(Values after PubChem BioAssay (EPA / NIEHS).)
